{"source": "the supplement of paper PMC11006884", "note": "About 6,500 targets were measured; listed, in parts, are those with a hit and a random draw of the rest. About 2% of all pairs of compound and target were hits."}
{"compound": "COC(=O)C#Cc1ccccc1 [methyl 3-phenylpropiolate]", "experiment": "log2 ratio of iodoacetamide-alkyne labeling of the cysteine site, DMSO over compound (competition); higher = stronger covalent engagement of the cysteine by the compound, active = 1 or more", "details": "500 µM; treatment time 1 h; system: HEK293T cell lysate", "summary_of_the_method": "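For each cysteine, the log2 competition ratio is mean control-channel reporter intensity over mean compound-channel reporter intensity. HEK293T lysate (2 mg/mL) was exposed to vehicle or electrophile (500 µM, 1 h, ambient temperature), labelled with iodoacetamide alkyne (1 h), clicked to sCIP-TMT reagents, digested overnight with trypsin at 37 °C, streptavidin-enriched and analysed by Orbitrap Eclipse LC-MS/MS with FAIMS and FragPipe. Cysteines quantified in only one of three replicates, each with duplicate channels, were excluded.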"}
{"target": "APIP C97 (UniProt Q96GX9)", "log2 ratio of iodoacetamide-alkyne labeling": "0.129 (inactive)"}
{"target": "PARG C515 (UniProt Q86W56)", "sequence (Q86W56 whole entry, looked up)": "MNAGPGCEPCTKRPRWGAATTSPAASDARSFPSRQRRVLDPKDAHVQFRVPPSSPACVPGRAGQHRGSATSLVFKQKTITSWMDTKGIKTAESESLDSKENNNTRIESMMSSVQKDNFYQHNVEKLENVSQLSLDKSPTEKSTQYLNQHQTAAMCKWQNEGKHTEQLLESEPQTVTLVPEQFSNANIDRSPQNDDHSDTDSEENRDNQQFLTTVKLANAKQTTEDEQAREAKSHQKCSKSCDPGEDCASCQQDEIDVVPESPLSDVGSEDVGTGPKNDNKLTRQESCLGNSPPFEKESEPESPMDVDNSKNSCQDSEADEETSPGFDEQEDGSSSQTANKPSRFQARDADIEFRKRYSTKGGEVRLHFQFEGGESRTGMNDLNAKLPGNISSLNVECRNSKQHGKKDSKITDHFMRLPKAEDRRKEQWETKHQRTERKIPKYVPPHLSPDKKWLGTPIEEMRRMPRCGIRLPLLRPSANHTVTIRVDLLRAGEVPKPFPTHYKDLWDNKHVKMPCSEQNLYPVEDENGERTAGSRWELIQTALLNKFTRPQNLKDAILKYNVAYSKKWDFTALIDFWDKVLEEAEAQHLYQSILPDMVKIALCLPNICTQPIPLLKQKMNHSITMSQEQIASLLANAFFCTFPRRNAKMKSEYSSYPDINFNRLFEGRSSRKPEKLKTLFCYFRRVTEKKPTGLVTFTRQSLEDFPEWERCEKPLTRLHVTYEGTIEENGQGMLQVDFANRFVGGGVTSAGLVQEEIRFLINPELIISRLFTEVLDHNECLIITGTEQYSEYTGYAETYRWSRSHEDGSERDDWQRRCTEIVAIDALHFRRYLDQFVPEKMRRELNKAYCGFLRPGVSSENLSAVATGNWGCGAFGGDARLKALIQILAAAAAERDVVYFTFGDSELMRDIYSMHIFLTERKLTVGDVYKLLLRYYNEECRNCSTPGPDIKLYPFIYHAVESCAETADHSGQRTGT", "log2 ratio of iodoacetamide-alkyne labeling": "1.16 (active)"}
{"target": "NKAP C349 (UniProt Q8N5F7)", "log2 ratio of iodoacetamide-alkyne labeling": "0.496 (inactive)"}
{"target": "NSD1 C1689 (UniProt Q96L73)", "log2 ratio of iodoacetamide-alkyne labeling": "0.216 (inactive)"}
{"target": "WDFY1 C287 (UniProt Q8IWB7)", "log2 ratio of iodoacetamide-alkyne labeling": "0.127 (inactive)"}
{"target": "IRF2BP1 C363 (UniProt Q8IU81)", "sequence (Q8IU81 whole entry, looked up)": "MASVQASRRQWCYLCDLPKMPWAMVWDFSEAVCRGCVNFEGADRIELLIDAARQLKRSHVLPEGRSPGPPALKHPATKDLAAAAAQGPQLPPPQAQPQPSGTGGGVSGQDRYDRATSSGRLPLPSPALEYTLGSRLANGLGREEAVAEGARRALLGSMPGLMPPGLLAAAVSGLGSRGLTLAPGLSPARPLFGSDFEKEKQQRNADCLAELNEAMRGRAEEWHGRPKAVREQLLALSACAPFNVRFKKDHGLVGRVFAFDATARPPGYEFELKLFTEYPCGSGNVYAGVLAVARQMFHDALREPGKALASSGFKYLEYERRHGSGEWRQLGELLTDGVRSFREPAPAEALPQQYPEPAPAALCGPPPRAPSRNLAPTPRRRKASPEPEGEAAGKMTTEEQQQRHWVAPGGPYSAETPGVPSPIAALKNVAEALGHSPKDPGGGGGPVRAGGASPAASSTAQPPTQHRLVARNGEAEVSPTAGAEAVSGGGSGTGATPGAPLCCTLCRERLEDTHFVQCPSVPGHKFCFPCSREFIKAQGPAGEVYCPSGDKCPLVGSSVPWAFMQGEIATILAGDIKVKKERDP", "log2 ratio of iodoacetamide-alkyne labeling": "0.0738 (inactive)"}
{"target": "RPL36AL C72 (UniProt Q969Q0)", "log2 ratio of iodoacetamide-alkyne labeling": "0.0561 (inactive)"}
{"target": "FAM122B C155 (UniProt Q7Z309)", "sequence (Q7Z309 whole entry)": "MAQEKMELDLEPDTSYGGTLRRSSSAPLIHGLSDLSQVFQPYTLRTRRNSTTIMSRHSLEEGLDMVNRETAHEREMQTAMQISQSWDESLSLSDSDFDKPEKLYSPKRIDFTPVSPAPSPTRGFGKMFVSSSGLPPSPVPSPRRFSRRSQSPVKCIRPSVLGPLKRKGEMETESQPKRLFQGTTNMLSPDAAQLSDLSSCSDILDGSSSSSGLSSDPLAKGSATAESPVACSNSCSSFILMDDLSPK", "log2 ratio of iodoacetamide-alkyne labeling": "1.05 (active)"}
{"target": "UniProt Q7Z4H7_C885", "log2 ratio of iodoacetamide-alkyne labeling": "0.286 (inactive)"}
{"target": "DIDO1 C455 (UniProt Q9BTC0)", "log2 ratio of iodoacetamide-alkyne labeling": "0.67 (inactive)"}
{"target": "DDX1 C110 (UniProt Q92499)", "sequence (Q92499 whole entry, looked up)": "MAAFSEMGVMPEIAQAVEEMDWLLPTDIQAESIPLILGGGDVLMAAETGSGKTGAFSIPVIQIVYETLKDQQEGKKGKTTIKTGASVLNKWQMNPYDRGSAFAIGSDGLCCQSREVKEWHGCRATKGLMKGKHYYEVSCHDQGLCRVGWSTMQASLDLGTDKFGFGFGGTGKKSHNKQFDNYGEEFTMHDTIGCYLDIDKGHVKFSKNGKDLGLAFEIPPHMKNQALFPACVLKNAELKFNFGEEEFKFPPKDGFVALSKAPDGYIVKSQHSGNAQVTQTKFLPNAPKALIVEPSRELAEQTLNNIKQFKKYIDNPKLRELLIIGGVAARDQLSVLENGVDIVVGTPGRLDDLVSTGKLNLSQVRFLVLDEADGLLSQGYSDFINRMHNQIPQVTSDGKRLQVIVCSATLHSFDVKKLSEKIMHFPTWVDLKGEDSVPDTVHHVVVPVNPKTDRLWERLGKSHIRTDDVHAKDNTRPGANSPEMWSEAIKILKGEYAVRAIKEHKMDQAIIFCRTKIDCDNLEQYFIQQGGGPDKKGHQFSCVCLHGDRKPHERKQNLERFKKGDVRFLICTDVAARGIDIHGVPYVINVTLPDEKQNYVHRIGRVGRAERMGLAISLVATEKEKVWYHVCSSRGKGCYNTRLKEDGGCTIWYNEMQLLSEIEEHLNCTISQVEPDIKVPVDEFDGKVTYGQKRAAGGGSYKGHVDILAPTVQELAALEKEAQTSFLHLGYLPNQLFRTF", "log2 ratio of iodoacetamide-alkyne labeling": "0.315 (inactive)"}
{"target": "GINS3 C188 (UniProt Q9BRX5)", "log2 ratio of iodoacetamide-alkyne labeling": "0.255 (inactive)"}
{"target": "CAND1 C1153 (UniProt Q86VP6)", "sequence (Q86VP6 whole entry, looked up)": "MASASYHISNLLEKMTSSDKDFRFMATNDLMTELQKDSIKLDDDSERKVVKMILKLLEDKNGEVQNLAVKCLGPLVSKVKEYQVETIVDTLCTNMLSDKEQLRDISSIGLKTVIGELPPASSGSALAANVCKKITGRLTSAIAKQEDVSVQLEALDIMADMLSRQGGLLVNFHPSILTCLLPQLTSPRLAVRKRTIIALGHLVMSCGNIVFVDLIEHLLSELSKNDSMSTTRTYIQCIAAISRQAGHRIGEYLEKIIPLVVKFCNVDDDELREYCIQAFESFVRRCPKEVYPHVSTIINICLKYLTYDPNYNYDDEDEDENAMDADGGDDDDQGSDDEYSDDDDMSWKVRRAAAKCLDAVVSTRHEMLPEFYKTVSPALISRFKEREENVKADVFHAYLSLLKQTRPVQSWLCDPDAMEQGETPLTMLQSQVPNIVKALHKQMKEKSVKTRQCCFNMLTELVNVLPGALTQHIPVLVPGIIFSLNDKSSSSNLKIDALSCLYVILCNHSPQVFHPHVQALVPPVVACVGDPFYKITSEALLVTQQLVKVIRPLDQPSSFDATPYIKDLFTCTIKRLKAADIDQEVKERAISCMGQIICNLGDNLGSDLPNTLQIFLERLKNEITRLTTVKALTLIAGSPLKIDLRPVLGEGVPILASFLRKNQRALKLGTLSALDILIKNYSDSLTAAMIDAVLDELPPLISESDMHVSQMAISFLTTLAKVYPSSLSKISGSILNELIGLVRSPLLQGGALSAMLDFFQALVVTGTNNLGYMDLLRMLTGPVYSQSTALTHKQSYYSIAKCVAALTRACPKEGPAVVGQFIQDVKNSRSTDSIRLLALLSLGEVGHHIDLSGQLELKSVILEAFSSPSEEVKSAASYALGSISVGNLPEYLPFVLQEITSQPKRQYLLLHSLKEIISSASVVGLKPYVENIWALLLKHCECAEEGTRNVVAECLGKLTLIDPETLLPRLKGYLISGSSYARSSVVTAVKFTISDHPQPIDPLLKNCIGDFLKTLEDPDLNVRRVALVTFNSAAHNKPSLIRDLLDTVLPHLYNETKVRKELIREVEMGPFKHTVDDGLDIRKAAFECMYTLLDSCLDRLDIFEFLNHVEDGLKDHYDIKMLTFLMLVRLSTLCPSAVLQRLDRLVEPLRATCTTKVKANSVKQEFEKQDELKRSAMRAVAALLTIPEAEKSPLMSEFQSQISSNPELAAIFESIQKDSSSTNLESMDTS", "log2 ratio of iodoacetamide-alkyne labeling": "0.443 (inactive)"}
{"target": "LUZP1 C594 (UniProt Q86V48)", "log2 ratio of iodoacetamide-alkyne labeling": "1.19 (active)"}
{"target": "CCT7 C310 (UniProt Q99832)", "log2 ratio of iodoacetamide-alkyne labeling": "0.193 (inactive)"}
{"target": "ARL6IP6 C48 (UniProt Q8N6S5)", "sequence (Q8N6S5 whole entry)": "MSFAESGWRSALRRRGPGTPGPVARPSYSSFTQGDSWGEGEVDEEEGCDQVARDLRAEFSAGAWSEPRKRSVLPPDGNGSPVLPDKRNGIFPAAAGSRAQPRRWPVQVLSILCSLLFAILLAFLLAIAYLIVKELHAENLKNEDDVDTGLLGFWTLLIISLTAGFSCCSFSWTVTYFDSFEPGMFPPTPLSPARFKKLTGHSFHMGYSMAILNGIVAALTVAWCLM", "log2 ratio of iodoacetamide-alkyne labeling": "0.392 (inactive)"}
{"target": "DCUN1D4 C253 (UniProt Q92564)", "log2 ratio of iodoacetamide-alkyne labeling": "0.287 (inactive)"}
{"target": "PDLIM5 C446 (UniProt Q96HC4)", "log2 ratio of iodoacetamide-alkyne labeling": "0.0755 (inactive)"}
{"target": "RNF25 C360 (UniProt Q96BH1)", "sequence (Q96BH1 whole entry)": "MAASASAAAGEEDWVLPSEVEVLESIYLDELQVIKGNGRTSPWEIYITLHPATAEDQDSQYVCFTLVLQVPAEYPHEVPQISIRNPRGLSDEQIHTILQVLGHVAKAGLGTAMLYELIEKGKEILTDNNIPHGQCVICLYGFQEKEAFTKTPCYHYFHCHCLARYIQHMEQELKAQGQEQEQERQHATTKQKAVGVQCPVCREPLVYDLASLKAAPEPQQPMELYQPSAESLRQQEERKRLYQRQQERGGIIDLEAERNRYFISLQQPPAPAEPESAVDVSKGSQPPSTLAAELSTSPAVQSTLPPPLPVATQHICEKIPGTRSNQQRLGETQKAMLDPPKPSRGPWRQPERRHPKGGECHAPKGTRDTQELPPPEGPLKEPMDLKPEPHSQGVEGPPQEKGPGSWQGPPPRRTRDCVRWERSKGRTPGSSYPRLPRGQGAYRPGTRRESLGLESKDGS", "log2 ratio of iodoacetamide-alkyne labeling": "1.07 (active)"}
{"target": "MYBBP1A C1031 (UniProt Q9BQG0)", "log2 ratio of iodoacetamide-alkyne labeling": "0.225 (inactive)"}
{"target": "AHCYL2 C353 (UniProt Q96HN2)", "log2 ratio of iodoacetamide-alkyne labeling": "1.13 (active)"}
{"target": "FLAD1 C499 (UniProt Q8NFF5)", "sequence (Q8NFF5 whole entry, looked up)": "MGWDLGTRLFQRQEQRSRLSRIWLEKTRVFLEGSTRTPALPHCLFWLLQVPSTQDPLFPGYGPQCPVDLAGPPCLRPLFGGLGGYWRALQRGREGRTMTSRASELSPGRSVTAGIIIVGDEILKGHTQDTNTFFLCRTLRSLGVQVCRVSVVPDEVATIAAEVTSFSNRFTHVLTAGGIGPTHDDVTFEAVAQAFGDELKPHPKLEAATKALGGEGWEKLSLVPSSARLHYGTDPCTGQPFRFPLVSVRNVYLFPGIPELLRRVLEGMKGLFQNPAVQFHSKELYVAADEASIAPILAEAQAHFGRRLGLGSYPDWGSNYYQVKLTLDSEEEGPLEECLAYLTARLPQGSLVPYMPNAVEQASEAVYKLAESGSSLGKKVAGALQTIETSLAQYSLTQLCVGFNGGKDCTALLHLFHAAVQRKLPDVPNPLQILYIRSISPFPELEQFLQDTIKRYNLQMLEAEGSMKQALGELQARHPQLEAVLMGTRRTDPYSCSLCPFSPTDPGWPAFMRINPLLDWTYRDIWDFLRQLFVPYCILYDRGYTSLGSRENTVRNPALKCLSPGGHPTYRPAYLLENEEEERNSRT", "log2 ratio of iodoacetamide-alkyne labeling": "1.06 (active)"}
